In the library only some 2.3% were active in any assay of this set; here they are far more common.
Tau fluor counter – counter-screen for tau fibril formation inhibitors; tau K18 P301L Alexa594 fluorescence, heparin fibrillization; Potency, µM (top dose mostly 57.7 µM), inactives show top-dose activity change, negative = decrease; actives 0.93% (n = 280,000); note: potency is the fitted concentration of half-maximal effect; nearly all actives have a fitted effect of over 55% in size
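Human tau K18 P301L (15 uM unlabeled, 0.24 uM Alexa 594-labeled) in 100 mM sodium acetate pH 7 with 20 uM heparin, 6 hr at 37 C. ThT 30 uM added, 1 hr ambient; Alexa 594 FP and total fluorescence read at 555/632 nm.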
Tau FP inhib – inhibitors of human tau fibril formation | P10636 | K18 P301L tau heparin fibrillization, Alexa594 FP, 6 h | Potency, µM (highest dose often 57.7 µM), for inactives: at the top dose activity, negative = inhibition, actives largely listed as inhibitors | actives 0.39% (n = 280,000) | AID 1468; note: potency is the fitted concentration of half-maximal effect; nearly all actives have a fitted effect of over 55% in size
Target sequence (P10636 561-689 P618L limits assumed): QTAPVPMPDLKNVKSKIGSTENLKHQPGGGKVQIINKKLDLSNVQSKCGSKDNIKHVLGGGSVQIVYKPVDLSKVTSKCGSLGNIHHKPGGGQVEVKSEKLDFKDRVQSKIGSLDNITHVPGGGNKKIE
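Compound effects on tau fibrillization are measured by Alexa 594 fluorescence polarization (ex 555, em 632 nm). K18 P301L tau is used at 15 uM with 0.24 uM labeled tracer, and 20 uM heparin induces aggregation over 6 hr at 37 C.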
Coupling enz – coupling enzyme interference in Giardia aldolase counter-screen | actives 0.67% (n = 290,000) | activity change, negative = inhibition, % at 58.2 µM, hits read low | AID 2472 | coupling enzyme system counterscreen, AmpLite Red fluorescence; in the data active = activity change below about -30%
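Counterscreen of the coupled detection system alone, without aldolase: glyceraldehyde-3-phosphate coupling enzymes plus AmpLite Red readout. Compounds at 57.5 uM final, 10 min RT preincubation, 20 min RT reaction, fluorescence 525/598 nm.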
USP1 inh – blocks the human USP1/UAF1 deubiquitinase complex; O94782; recombinant USP1/UAF1, Ub-Rhodamine cleavage fluorescence; Potency, µM (series often up to 57.1 µM), for the others: top-dose activity change, negative = inhibition, usual class: inhibitors; actives 0.23% (n = 390,000); AID 743255; note: potency is the fitted concentration of half-maximal effect; nearly all actives have a fitted effect of over 60% in size
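1 nM enzyme complex + cpd, 15 min RT; start with Ub-Rho 150nM final; kinetic fluorescence ex 480/em 540, 6 reads q60 s. Buffer 50mM HEPES pH 7.8, 0.5mM EDTA, 0.1 mg/ml BSA, 1mM TCEP, 0.01% Tween-20.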
Tau ThT inhib – tau fibrillization inhibition (ThT binding). P10636. recombinant tau K18 P301L, heparin-induced fibrillization, ThT fluorescence. Potency, µM (top dose mostly 57.4 µM), for the others: at the top dose activity, negative = inhibition, most hits filed as inhibitors. actives 2.1% (n = 270,000); note: potency is the fitted concentration of half-maximal effect; nearly all actives have a fitted effect of over 55% in size
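Using a mix of unlabeled (15 uM) and Alexa 594-labeled (0.24 uM) tau K18 P301L, heparin-triggered fibrillization over 6 hr at 37 C was scored by ThT fluorescence.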
* = called active by the depositor; ? = inconclusive; · = no result shown; ! = a repeat was not active; [ ] = another dose, or the depositor's remark. Unless noted, calls come from the whole dose curve; as a rule, active = well fitted curve in the direction sought with a large enough effect; inconclusive = small, poorly fitted or top-dose-only effect, or another doubt; inactive = no such curve, though single readings can be large; an effect the other way counts as inactive or inconclusive. % is set by controls: 0 for no effect and ±100 for the full control effect.

SMILES	Tau fluor counter	Tau FP inhib	Coupling enz	USP1 inh	Tau ThT inhib
COc1ccc(Cl)cc1N=Nc1ncc[nH]1	-19%	-13%	0	·	13µM*
O=C(Oc1cc(Cl)ccc1Cl)c1ccc(N2CCOCC2)c([N+](=O)[O-])c1	?	-8%	-1	0%	16µM*
Cc1ccccc1-c1noc(CCC(=O)Nc2cccc(C)c2C)n1	-7%	-4%	·	-8%	-1%
COc1ccc(Nc2cc(C(=O)NCCCN(C)Cc3ccccc3)c3ccccc3n2)cc1OC	28µM*[quencher]	?	·	11%	?
COc1cc(C(=O)Nc2ccc(C(F)(F)F)cc2)ccc1OCC(=O)N1CCOCC1	·	·	·	-12%	·
Cc1[nH][nH]c(=O)c1C(c1c(C)[nH][nH]c1=O)c1cn(C)c2ccccc12	9%	4%	-65*	?	6%
COc1ccc(NC(=O)Nc2cccs2)cc1OC	?	2%	0	-23%	16µM*
COC/C=C/C1=CC2=CC(=O)C(C)(OC(=O)c3cnc4ccccc4n3)C(=O)C2=CN1Cc1ccccc1 (centres undefined)	?	?	-14	?	10µM*
CC(NC(=O)/C(C#N)=C/c1ccc([N+](=O)[O-])o1)c1ccccc1 (centres undefined)	·	·	-36*	-10%	·
CCOc1ccccc1N(CC(=O)NC1CCCCC1)C(=O)CCC(=O)Nc1nccs1	·	·	-2	-19%	·
CC(=O)C(=Nc1ccccc1Cl)NNc1ccc(Cl)cc1	?	?	-1	-10%	6.3µM*
CC(c1ccccc1)N1CCn2c(nc3cc(NC(=O)NC4CCCCC4)ccc32)C1 (centres undefined)	-29%	7%	-46*	-6%	?
N#CC1=C(N)N=C(SCc2cccc3ccccc23)C(C(N)=O)C12CCCCC2 (centres undefined)	?	-6%	5	-4%	20µM*
COc1ccc(F)cc1S(=O)(=O)NCCc1sc2nc(-c3ccc(F)cc3)nn2c1C	?	-10%	·	-23%	-3%
CC(=O)Nc1ccc(N=Cc2c(O)c3ccccc3oc2=O)cc1	·	·	0	-7%	·
O=C(Nc1ccc(F)cc1)Nc1cc(OCC(F)(F)F)cc(OCC(F)(F)F)c1	?	8.9µM*	0	-17%	-4%
O=C(O)CSc1cc(C(=O)c2ccccc2O)cn2c(=O)c3c(-c4ccccc4)csc3nc12	-12%	-4%	14	-16%	25µM*
CC1CCCN(Cc2c(O)ccc3c(=O)c(Oc4ccccc4Cl)c(C(F)(F)F)oc23)C1 (centres undefined)	-10%	-8%	·	6%	0%
COc1ccc(/C=C/C(=O)Nc2ccc(Cl)c(Cl)c2)cc1OC	10µM*[quencher]	14µM*	·	13%	?
CCN(CC)S(=O)(=O)c1cccc(NC(=O)/C=C/c2cccc([N+](=O)[O-])c2)c1	13µM*[quencher]	-18%	-3	-11%	?
Cc1ccc(NC(=O)c2sc3nc(-c4ccc(F)cc4)ccc3c2N)cc1F	?	-3%	·	-28%	?
Cn1c(SCc2cc(=O)c3cc(Cl)ccc3[nH]2)nnc1-c1ccccc1	8%	-2%	·	-21%	9%
COc1ccc(CCNS(=O)(=O)c2ccc([N+](=O)[O-])cc2)cc1OC	·	·	2	-13%	·
O=C1CC2CC1C(C(=O)O)C2C(=O)O (centres undefined)	·	·	·	-13%	·
CCOc1ccc(Nc2c(S(=O)(=O)c3ccc(C)cc3)cnc3cc(OC)c(OC)cc23)cc1	-14%	8%	·	-5%	-14%
SMILES	Tau fluor counter	Tau FP inhib	Coupling enz	USP1 inh	Tau ThT inhib
COc1ccc(NC(=O)c2c(NCc3sccc3C)sc3c2CCCCC3)c(OC)c1	?	?	·	-25%	28µM*
CCc1ccc(S(=O)(=O)/N=C2\C=C(Nc3cccc(C(=O)O)c3)C(=O)c3ccccc32)cc1	·	·	-44*	5.6µM*	·
CC(c1ccccc1)N1C(=O)c2cccnc2C1=O (centres undefined)	·	·	0	-18%	·
O=C(O)C1C=Cc2ccccc2N1C(=O)c1ccccc1 (centres undefined) (tested in a mixture with another compound)	·	·	·	-1%	·
CCN1/C(=C/c2ccc3cc(C)ccc3[n+]2C)Sc2ccc3sccc3c21	3.2µM*[fluorescent]	4%	2	-16%	1.6µM*
Oc1c(C=C2N=c3ccccc3=N2)sc(=S)n1-c1ccc2ccccc2c1	?	-8%	-3	-14%	?
CCOc1cc(/C=C2/SC(=S)NC2=O)ccc1OC(=O)c1ccco1	-22%	?	9	-23%	13µM*
COc1ccc(-c2ccc(CNCCCSc3nnnn3C)o2)cc1Cl	-8%	1%	·	-2%	-13%
COC(=O)N/N=C/c1c[nH]c2ccccc12	1%	3%	0	-8%	-4%
O=C(NNc1c2ccccc2nc2ccccc12)c1ccccc1O	6.3µM*[quencher]	-1%	0	-25%	2.2µM*
Cc1ccc(C)c(CSc2nc3ccncc3n2CC(=O)Nc2ccc(N(C)C)cc2)c1	10µM*[quencher]	?	·	-18%	?
Cc1cc(NC(=O)c2ccccc2F)ccc1-c1nc2ccccc2s1	-7%	-9%	·	-2%	?
O=C(O)CCCCCNC(=O)Nc1ccc2c(c1)OCCO2	-9%	-8%	5	-23%	-11%
COc1cc(S(=O)(=O)n2ccnc2C(C)C)ccc1Br	-9%	-2%	·	-6%	-7%
CC(=O)c1ccc(NC(=S)Nc2ccn(Cc3ccc(Br)cc3)n2)cc1	10µM*[quencher]	?	2	-11%	10%
CC1(C)CC(=O)C2=C(C1)NC1=C(C(=O)c3ccccc31)C2c1cc([N+](=O)[O-])ccc1O (centres undefined)	16µM*[quencher]	7%	-1	-22%	14µM*
CCOc1ccccc1CNS(=O)(=O)c1ccc2c(c1)CCCN2C(C)=O	-11%	2%	·	-22%	-3%
COc1ccc(NC(=O)CN2C(=O)CC(c3ccc(C)c(C)c3)=Nc3ccccc32)cc1OC	25µM*[quencher]	-1%	·	0%	?
Cc1ccc(S(=O)(=O)/C(C#N)=C/c2c[nH]c3ccccc23)cc1	10µM*[quencher]	13µM*	-2	-6%	?
CN1CCCc2cc(C=O)ccc21	-11%	?	-4	-14%	?
C[C@H]1C=C2C=C[C@H](C)[C@H](CC[C@@H]3C[C@@H](O)CC(=O)O3)[C@H]2[C@@H](OC(=O)[C@@H](C)CCO)C1	2%	3%	-2	·	-9%
COc1ccc(-n2c(C)cc(/C=C3/SC(=S)N(C)C3=O)c2C)cc1	-24%	-7%	5	-26%	?
COc1cccc(CNc2ccc3c(c2)nc(C)n3C)c1OC	·	·	0	-13%	·
COc1ccc(OC)c(/C=C2\SC(=S)N(NS(=O)(=O)c3ccccc3)C2=O)c1	·	·	11	-23%	·
